test system: MRCKA; conditions: concentration: 1 μM,replicates: in singlicate; n = 1
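Further: KINOMEscan kinase panel screen.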

In order of falling “%Inh” value:
1. Cl.Cl.NC[C@H](CC1CCCCC1)NC(=O)c1ccc(-c2ccnc3[nH]ccc23)s1 [GSK1581428]  97.1%
2. Cc1cccc(-c2nc(Nc3ccncc3)c3sccc3n2)n1 [GW869641]  67%
3. O=C(Nc1n[nH]c2cc(-c3ccco3)ccc12)C1CC1 [SB-737447]  25%
4. Cc1ccn2nc(-c3ccc(F)cc3)c(-c3ccncc3)c2c1.Cl [GW457859]  24%
5. O=C(Nc1cccc(C(F)(F)F)c1)c1cccc(Oc2ccc3nccn3n2)c1  23%
6. Cn1cc(-c2cccc3c(N)c(C(N)=O)nnc23)cn1  20%
7. C[C@@H](Oc1cc(-n2cnc3cc(-c4cnn(C)c4)ccc32)sc1C(N)=O)c1ccccc1Cl [GSK580432]  20%
8. CC(=O)c1c(-c2ccncc2)[nH]c(-c2ccncc2)c1C [GW493036]  20%
9. CCOC(=O)N1CCC(n2cnc(-c3ccc(F)cc3)c2-c2ccnc(N)n2)CC1 [SB-219952]  20%
10. COc1cc(Nc2nccc(N3CCC(NC(=O)c4cccc(C#N)c4)C3)n2)cc(OC)c1OC (centres unmarked) [GSK1379751]  18%
11. COc1cccc(CNC(=O)NC2CCN(c3ccnc(Nc4cc(OC)c(OC)c(OC)c4)n3)C2)c1 (centres unmarked) [GSK1379765]  17%
12. CS(=O)(=O)Nc1ccc(-c2ccnc3[nH]ccc23)cc1 [GSK993273]  12%
13. COC(=O)c1cccc(NC(=O)NC2CCN(c3ccnc(NCc4ccc(F)cc4)n3)CC2)c1 [GSK1379860]  12%
14. CCn1c(-c2nonc2N)nc2cncc(Br)c21 [SB-738004]  11%
15. CN1CCN(CCCNc2nccc(-c3c(-c4ccc(F)cc4)nn4cc(C(N)=O)ccc34)n2)CC1 [GW622475]  11%
16. CN(c1ccc2c(c1)nc(NCc1ccc(F)cc1)n2C)c1ccnc(Nc2ccc(CS(C)(=O)=O)cc2)n1.Cl [GW813244]  6%
17. Cn1ccc2ncnc(Oc3ccc(NC(=O)Nc4cccc(C(F)(F)F)c4)c(F)c3)c21  4%
18. CS(=O)c1ccc(-c2coc3ccc(-c4n[nH]c(=O)o4)cc23)cc1 (centres unmarked)  4%
19. Cn1ccc2ncnc(Oc3ccc(NC(=O)Nc4cccc(C(F)(F)F)c4)c(Cl)c3)c21  3%
20. Cc1n[nH]c2cc(Nc3ccnc(Nc4cccc(CN5CCOCC5)c4)n3)ccc12 [GW682569]  1%
21. CCCC(=O)Nc1n[nH]c2ncccc12 [SB-601436]  0%
22. CC(C)S(=O)(=O)N1CCN(Cc2ccc3c(c2)nc(NC(=O)c2ccsc2)n3C[C@H](O)c2ccccc2)CC1 [GW635815]  0%
23. Cn1ccc2ncnc(Oc3ccc(NC(=O)Nc4cncc(C(F)(F)F)c4)c(Cl)c3)c21  0%
24. C[C@@H](Oc1cc(-n2cnc3ccc(-c4ccncc4)cc32)sc1C(N)=O)c1ccccc1Cl [GSK483724]  0%
25. C[C@@H]1CNc2c(sc3ccc4nc(-c5ccncc5)ccc4c23)C(=O)N1  0%
26. Cn1ccc2ncnc(Oc3ccc(NC(=O)Nc4ccnc(C(F)(F)F)c4)c(Cl)c3)c21  0%
27. CC(=O)Nc1nc2cnc(Nc3cc(NC(=O)c4cccc(CC(C)(C)C#N)c4)ccc3C)nc2s1  0%
28. OCCn1cc(-c2cnc3nnn(Cc4ccc5ncccc5c4)c3n2)cn1  0%
29. Cc1ccc(C(=O)Nc2ccc(Oc3ccc4nc(NC(=O)C5CC5)cn4c3)c(F)c2)c(=O)n1-c1ccccc1  0%
30. Cn1ccc2ncnc(Oc3ccc(NC(=O)Nc4cnn(C(C)(C)C)c4)c(Cl)c3)c21  0%
31. COc1cccc(C2=C(Nc3cccc(Cl)c3)C(=O)NC2=O)c1 [SB-341556]  0%
32. Cc1ccc2c(-c3ccnc(Nc4ccc(C(F)(F)F)cc4)n3)cnn2n1 [GW819776]  0%
33. CCN1CCN(CCCC(=O)Nc2n[nH]c3nc(-c4ccc(O)cc4)c(Br)cc23)CC1 [SB-731579]  0%
34. CN1CCN(CCNc2nc3cc(Oc4ccc(NC(=O)Nc5cc(C(F)(F)F)ccc5F)cc4)ccc3[nH]2)CC1.Cl.Cl [GW768504]  0%
35. COc1cc2ncn(-c3cc(OCC4CCCCC4)c(C(N)=O)s3)c2cc1OC [GSK204559]  0%
36. O=C(NCC1CC1)c1ccc(-c2cc(C(=O)NC3CC3)ccc2F)cc1 [GW810445]  0%
37. Cc1ccc(CC(=O)N2CCc3cc(-c4cn(C)c5ncnc(N)c45)ccc32)cc1 [GSK2634758]  0%

test system: T1, MRCKB; conditions: concentration: 1 μM,replicates: in singlicate; n = 1
T1 construct: gene CDC42BPB

In order of falling “%Inh” value:
1. Cl.Cl.NC[C@H](CC1CCCCC1)NC(=O)c1ccc(-c2ccnc3[nH]ccc23)s1 [GSK1581428]  99.1%
2. Cc1cccc(-c2nc(Nc3ccncc3)c3sccc3n2)n1 [GW869641]  98.5%
3. Cn1ccc2ncnc(Oc3ccc(NC(=O)Nc4cccc(C(F)(F)F)c4)c(Cl)c3)c21  21%
4. CC(C)S(=O)(=O)N1CCN(Cc2ccc3c(c2)nc(NC(=O)c2ccsc2)n3C[C@H](O)c2ccccc2)CC1 [GW635815]  16%
5. Cc1ccc2c(-c3ccnc(Nc4ccc(C(F)(F)F)cc4)n3)cnn2n1 [GW819776]  16%
6. C[C@@H](Oc1cc(-n2cnc3ccc(-c4ccncc4)cc32)sc1C(N)=O)c1ccccc1Cl [GSK483724]  10%
7. C[C@@H]1CNc2c(sc3ccc4nc(-c5ccncc5)ccc4c23)C(=O)N1  9%
8. CS(=O)(=O)Nc1ccc(-c2ccnc3[nH]ccc23)cc1 [GSK993273]  9%
9. Cc1ccc(CC(=O)N2CCc3cc(-c4cn(C)c5ncnc(N)c45)ccc32)cc1 [GSK2634758]  9%
10. CN1CCN(CCNc2nc3cc(Oc4ccc(NC(=O)Nc5cc(C(F)(F)F)ccc5F)cc4)ccc3[nH]2)CC1.Cl.Cl [GW768504]  4%
11. Cn1cc(-c2cccc3c(N)c(C(N)=O)nnc23)cn1  3%
12. O=C(Nc1cccc(C(F)(F)F)c1)c1cccc(Oc2ccc3nccn3n2)c1  3%
13. C[C@@H](Oc1cc(-n2cnc3cc(-c4cnn(C)c4)ccc32)sc1C(N)=O)c1ccccc1Cl [GSK580432]  3%
14. CC(=O)c1c(-c2ccncc2)[nH]c(-c2ccncc2)c1C [GW493036]  3%
15. Cc1ccn2nc(-c3ccc(F)cc3)c(-c3ccncc3)c2c1.Cl [GW457859]  3%
16. CCOC(=O)N1CCC(n2cnc(-c3ccc(F)cc3)c2-c2ccnc(N)n2)CC1 [SB-219952]  3%
17. O=C(Nc1n[nH]c2cc(-c3ccco3)ccc12)C1CC1 [SB-737447]  1%
18. CCCC(=O)Nc1n[nH]c2ncccc12 [SB-601436]  0%
19. Cn1ccc2ncnc(Oc3ccc(NC(=O)Nc4cncc(C(F)(F)F)c4)c(Cl)c3)c21  0%
20. CN(c1ccc2c(c1)nc(NCc1ccc(F)cc1)n2C)c1ccnc(Nc2ccc(CS(C)(=O)=O)cc2)n1.Cl [GW813244]  0%
21. COc1cc(Nc2nccc(N3CCC(NC(=O)c4cccc(C#N)c4)C3)n2)cc(OC)c1OC (centres unmarked) [GSK1379751]  0%
22. Cn1ccc2ncnc(Oc3ccc(NC(=O)Nc4ccnc(C(F)(F)F)c4)c(Cl)c3)c21  0%
23. CC(=O)Nc1nc2cnc(Nc3cc(NC(=O)c4cccc(CC(C)(C)C#N)c4)ccc3C)nc2s1  0%
24. COc1cccc(CNC(=O)NC2CCN(c3ccnc(Nc4cc(OC)c(OC)c(OC)c4)n3)C2)c1 (centres unmarked) [GSK1379765]  0%
25. OCCn1cc(-c2cnc3nnn(Cc4ccc5ncccc5c4)c3n2)cn1  0%
26. Cc1ccc(C(=O)Nc2ccc(Oc3ccc4nc(NC(=O)C5CC5)cn4c3)c(F)c2)c(=O)n1-c1ccccc1  0%
27. Cc1n[nH]c2cc(Nc3ccnc(Nc4cccc(CN5CCOCC5)c4)n3)ccc12 [GW682569]  0%
28. Cn1ccc2ncnc(Oc3ccc(NC(=O)Nc4cnn(C(C)(C)C)c4)c(Cl)c3)c21  0%
29. Cn1ccc2ncnc(Oc3ccc(NC(=O)Nc4cccc(C(F)(F)F)c4)c(F)c3)c21  0%
30. COc1cccc(C2=C(Nc3cccc(Cl)c3)C(=O)NC2=O)c1 [SB-341556]  0%
31. CCn1c(-c2nonc2N)nc2cncc(Br)c21 [SB-738004]  0%
32. CCN1CCN(CCCC(=O)Nc2n[nH]c3nc(-c4ccc(O)cc4)c(Br)cc23)CC1 [SB-731579]  0%
33. CN1CCN(CCCNc2nccc(-c3c(-c4ccc(F)cc4)nn4cc(C(N)=O)ccc34)n2)CC1 [GW622475]  0%
34. COC(=O)c1cccc(NC(=O)NC2CCN(c3ccnc(NCc4ccc(F)cc4)n3)CC2)c1 [GSK1379860]  0%
35. COc1cc2ncn(-c3cc(OCC4CCCCC4)c(C(N)=O)s3)c2cc1OC [GSK204559]  0%
36. O=C(NCC1CC1)c1ccc(-c2cc(C(=O)NC3CC3)ccc2F)cc1 [GW810445]  0%
37. CS(=O)c1ccc(-c2coc3ccc(-c4n[nH]c(=O)o4)cc23)cc1 (centres unmarked)  0%

From PMC5540273 (PLoS ONE, 2017)
